RVFV N-RNA FP – inhibitors of RVFV nucleoprotein–RNA binding, primary screen, biochemical, fluorescence polarization. P21700. % bound, % (test concentration not listed). AID 651828, 2012. 20,000 tested, 0.1% active. RVFV N-RNA binding; hits give low values; in the data active = % bound below about 75%
Target sequence (P21700 whole entry, looked up): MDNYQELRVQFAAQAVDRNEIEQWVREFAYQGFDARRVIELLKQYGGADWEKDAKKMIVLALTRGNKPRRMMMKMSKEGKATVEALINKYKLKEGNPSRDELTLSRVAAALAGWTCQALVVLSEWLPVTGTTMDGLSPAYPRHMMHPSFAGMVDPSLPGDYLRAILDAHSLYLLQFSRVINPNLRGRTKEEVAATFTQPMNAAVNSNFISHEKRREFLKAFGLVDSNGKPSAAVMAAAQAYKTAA
Starred values were filed as active, the others as inactive. This is one part of a sample in which hits are shown more often than they occur.

SMILES	RVFV N-RNA FP
N#Cc1ccc(Sc2ccc(C#N)c(C#N)c2)cc1C#N	84.3
COc1cc(OC)c(CN2CCN(c3ccccc3C)CC2)cc1Br	93.3
O=C(CSc1ccccc1)N/N=C/c1ccccc1O	88.9
C=CCn1ccn(-c2cccc(Cl)c2)c(=O)c1=O	102.9
O=C(CSC1=N/C(=C/c2ccco2)C(=O)N1c1ccccc1)Nc1nc2ccccc2s1	98.3
N#Cc1ccccc1COC(=O)c1ccccn1	105.6
O=C1/C(=C/c2ccccc2)Oc2c1ccc(O)c2CN1CCOCC1	52.9*
Brc1ccc(-c2nnc3sc(CN4CCc5ccccc54)cn23)cc1	92.9
C=CCN(c1ccccc1C(=O)NCC(=O)O)S(=O)(=O)c1ccccc1	83.6
Oc1cc(O)c2ncccc2c1	95.1
Cc1ccc(C(=O)C(NC(=O)c2ccco2)Nc2ccc(C)c(Cl)c2)cc1 (centres undefined)	100.8
CC1CCN(Cc2c(F)cccc2F)CC1	98.9
CC1=CC(=O)C(CCCC2=CC(=O)C=CC2=O)=CC1=O	99.7
c1ccc(NNc2nncc(-c3ccccc3)n2)cc1	97.3
COCc1ccccc1Cn1cnc2ccccc21	100.3
c1ccc2[nH]c(C3CCN(CCN4CCOCC4)CC3)nc2c1	94.6
O=C(Cc1nc(-c2cnccn2)no1)N/N=C/c1ccccc1	108.0
COc1ccc2nc3cc(Cl)ccc3c(Nc3cc(CN4CCCC4)c(O)c(CN4CCCC4)c3)c2n1	103.3
COc1ccc(Cn2[nH]nnc2=S)cc1	86.8
O=CNCCc1nc2ccccc2n1Cc1ccccc1	93.8
CSc1ccc(CN2CCN(Cc3ccco3)CC2)cc1	97.5
O=C1c2cccc3c(Cl)ccc(c23)C(=O)N1c1ccccn1	88.9
O=C1C=CC(=O)C(c2ccc(C(=O)O)cc2)=C1	52.1*
CNc1ccc(C(O)(C(F)(F)F)C(F)(F)F)cc1	95.9
CCCOc1ccc(/C=C2\SC(=O)NC2=O)cc1	94.5
O=C1/C(=C/c2ccccc2)Oc2c1ccc(O)c2CN1CCCC1	106.2
NC(=O)CSc1nc2ccc(Cl)cc2[nH]1	99.7
CC1CN(C(N)=S)N(c2ccccc2)C1 (centres undefined)	103.1
CCC(=O)NNc1nc2c(OC)ccc(OC)c2s1	86.5

Screens as filed in PubChem BioAssay.
